Hit rate of the full screen: of about 55,000 compounds, about 90 (0.2%) were called active. This is one part of a sample in which actives are shown more often than they occur. The rule behind the calls is not given here.
Experiment: growth inhibitors of anaerobic choline-fed gram-negatives, minimal medium, absorbance (AID 1963822)
Settings: Gram-negative bacterium anaerobic choline minimal medium
[1] = measured here: choline growth z-score, timepoint 1, stronger effect = lower value

| SMILES | z-score (stronger effect = lower value) | z-score [1] |
| --- | --- | --- |
| COc1ccnc2c1c(=O)n(CC(=O)N1CCCc3ccccc31)c(=O)n2C | 1.04 (inactive) | 0.31 |
| O=S(=O)(c1ccccc1F)N1CCN(c2ncnc3c2nnn3-c2ccccc2)CC1 | 1.03 (inactive) | 0.86 |
| COc1ccc(NC(=O)C2CCN(C(=O)c3ccc(-c4noc(C)n4)cc3)CC2)cc1OC | 0.58 (inactive) | -0.71 |
| COc1ccc(CN2CCCC2c2cc(C)on2)cc1CN1CCOCC1 (stereo not drawn) | -1.52 (inactive) | -0.66 |
| CCOc1cc(-c2noc(CCCC(=O)Nc3cccnc3)n2)ccc1OC | -0.11 (inactive) | -0.21 |
| CCCN1C(=O)c2ccccc2Sc2cc(-c3noc(/C=C/c4ccccc4)n3)ccc21 | -0.13 (inactive) | 0.3 |
| CCN1C(=O)c2ccccc2Sc2cc(-c3noc(-c4ccc5c(c4)OCO5)n3)ccc21 | 0.5 (inactive) | 0.22 |
| O=C(NC1CCCc2ccccc21)c1ccc(-c2cc(N3CCOCC3)ncn2)cc1 (stereo not drawn) | 0.49 (inactive) | -1.29 |
| CCCn1c(=O)c2ccccc2n2c(=O)n(CC(=O)c3ccc(C)cc3C)nc12 | -0.82 (inactive) | -0.89 |
| Cc1nn(CC(=O)NCCc2c[nH]c3ccccc23)c(=O)c2noc(C)c12 | -1.18 (inactive) | -0.02 |
| O=C1CN(C(=O)CSc2ccc(Cl)cc2)c2ccccc2N1 | -2.07 (inactive) | -0.23 |
| O=C(c1nnc(-c2ccc(S(=O)(=O)N3CCCC3)cc2)o1)N1CCCC1 | 0.25 (inactive) | 0.12 |
| O=C(Cn1c(=O)c(=O)n(Cc2ccncc2)c2ncccc21)NCCN1CCCCC1 | 1.65 (inactive) | 0.64 |
| Cn1c(=O)oc2cc(S(=O)(=O)N3CCC4(CC3)Nc3cc(F)ccc3-n3cccc34)ccc21 | -0.55 (inactive) | 0.11 |
| O=S(=O)(c1ccc2c(c1)CCCC2)N1CCC2(CC1)Nc1cc(F)ccc1-n1cccc12 | -0.8 (inactive) | -0.36 |
| Cc1noc2c1C(c1ccc(Cl)cc1)C1=C(CC(c3ccc(O)cc3)CC1=O)N2 (stereo not drawn) | -1.06 (inactive) | 0.58 |
| COc1cccc(N2C(=O)c3cc(C)nn3CC2(C)C(=O)NCc2ccccc2)c1 (stereo not drawn) | 0.09 (inactive) | -0.96 |
| Cc1ccc(/C=C/c2nn3c(-c4ccoc4C)nnc3s2)cc1C | -0.03 (inactive) | 0.36 |
| O=C(CN(Cc1ccccc1)S(=O)(=O)c1ccc(Br)cc1)N1CCN(c2ccc(F)cc2)CC1 | 0.95 (inactive) | 0.76 |
| COc1cc(OC)cc(N2C=C(C#N)S(=O)(=O)c3cc(F)ccc32)c1 | 0.71 (inactive) | 0.22 |
| COc1ccc(-n2nnc3c(N4CCN(C(=O)CC5CCCC5)CC4)ncnc32)cc1 | -0.34 (inactive) | 0.31 |
| Cc1ccc(/C=C/c2nc(-c3ccc4c(c3)[nH]c(=O)c(=O)n4C(C)C)no2)cc1 | 0.12 (inactive) | -0.05 |
| COc1ccc(C2CC(c3c(O)n(C)c(=O)n(C)c3=O)=NN2)cc1 (stereo not drawn) | 0.56 (inactive) | 0.56 |
| COc1ccc(NC(=O)N2CCN(C)c3ncccc32)cc1 | -0.52 (inactive) | -1.12 |
| Cc1cccc(-c2nn3c(=O)cc(CN4CCN(C(=O)c5cccc(Br)c5)CC4)nc3s2)c1 | 0.88 (inactive) | 0.71 |
| CN1CCN(CCNC(=O)c2cnc3sc4c(n3c2=O)CCC4)CC1 | -0.87 (inactive) | -0.3 |
| CCCN(C)S(=O)(=O)c1c(C)[nH]c(-c2nnc(C3CCC3)o2)c1C | 0.79 (inactive) | 0.59 |

| SMILES | z-score (stronger effect = lower value) | z-score [1] |
| --- | --- | --- |
| CCN1CCN(C(=O)c2cc(N(C)S(=O)(=O)c3ccccc3)ccn2)CC1 | 0.78 (inactive) | 0.89 |
| Cc1ccc(C2C3=C(CCCC3=O)Nc3ccccc3N2C(=O)c2ccccc2)cc1 (stereo not drawn) | -0.78 (inactive) | 0.3 |
| O=C(NC1CC1)C1CCCN(c2ccc3cc(S(=O)(=O)N4CCCCC4)ccc3n2)C1 (stereo not drawn) | -0.89 (inactive) | -0.76 |
| COc1cccc(CSc2nc3c(-c4ccccc4)c[nH]c3c(=O)[nH]2)c1 | 0.44 (inactive) | -0.28 |
| COc1ccc(Cn2c(CCC(=O)Nc3cccc(C)c3C)nc3cccnc32)cc1 | 0.59 (inactive) | 0.56 |
| COc1cccc(-n2ccnc2SCc2nc(-c3ccccc3)no2)c1 | 0.5 (inactive) | 0.33 |
| Cc1cn(C)c(CC(=O)NC2CCN(Cc3ccccc3)CC2)c1C(=O)O | -0.86 (inactive) | 0.19 |
| COc1ccc2cc3c(nc2c1)N(C(=O)c1ccc(OC)c(OC)c1)CC3 | 0.77 (inactive) | 0.04 |
| CCCCC(=O)Nc1cc(N2CCn3c(nc4ccccc43)C2)ccc1C | -0.54 (inactive) | 0.09 |
| COc1ccc(CSc2nccc3c2ccn3CC(=O)NCc2ccc3c(c2)OCO3)cc1 | 1.77 (inactive) | 1.27 |
| CCC(=O)Nc1nc2cc(NC(=O)Nc3cccc(Cl)c3)ccc2s1 | 0 (inactive) | -0.84 |
| COc1cc(C2OC(c3ccccc3)=NN2C(C)=O)ccc1O (stereo not drawn) | -1.46 (inactive) | -1.53 |
| Clc1ccc(C(CNc2nn3cnnc3c3ccccc23)N2CCCCC2)cc1 (stereo not drawn) | -0.12 (inactive) | -0.1 |
| CCC(=O)Nc1cccc(-c2noc(C3CCCN(C(=O)c4ccc(F)cc4)C3)n2)c1 (stereo not drawn) | 0.07 (inactive) | -0.16 |
| CCC1(CC)Cc2ccccc2-c2[nH]c(=O)n(CC3=CCCO3)c(=O)c21 | 0.12 (inactive) | -1.14 |
| COC(=O)c1cc(S(=O)(=O)N2CCCC2C(=O)N2CCc3ccccc32)cn1C (stereo not drawn) | -0.38 (inactive) | -0.18 |
| Cc1cc(C)c2nc(C)cc(C(=O)NC3CC3)c2c1 | 1.05 (inactive) | 0.53 |
| COc1ccc2nc(-n3nc(C)c4c3NC(=O)CC4c3ccsc3)sc2c1 (stereo not drawn) | -2.13 (active) | -0.51 |
| CN(CCc1noc(-c2ccccc2Cl)n1)S(=O)(=O)c1cccc2nsnc12 | 0.03 (inactive) | -1.43 |
| COc1cc(C2Nc3c(C)cc(C)cc3[C@H]3OCC[C@@H]23)cc(Br)c1OC (stereo partly drawn) | 0.49 (inactive) | 0.1 |
| COc1ccc(-c2nc(SCC(=O)Oc3ccc(C)cc3C)n3[nH]c(=O)cc3n2)cc1 | -0.54 (inactive) | -0.44 |
| CC(C)CSc1nn(C)c2nc3c(c(=O)n12)C(C)(C)Cc1ccccc1-3 | 0.12 (inactive) | -0.98 |
| COc1cccc(NC(=O)c2ccc(-n3nc(N4CCCC4)ccc3=O)cc2)c1 | -0.3 (inactive) | -0.77 |
| CCOc1ccc(CNC(=O)C2(NS(=O)(=O)c3cccc4cccnc34)CCCCC2)cc1 | 0.35 (inactive) | 0.16 |
| COc1cc(OC)cc(C(=O)Nc2nc(CC(=O)Nc3ccc(OC)c(OC)c3)cs2)c1 | -0.43 (inactive) | -0.34 |
| Cc1nc(-c2csc(S(=O)(=O)N3CCCC(C(=O)N4CCCCC4)C3)c2)no1 (stereo not drawn) | 0.63 (inactive) | -0.32 |
| Cc1ccc(F)c(NS(=O)(=O)c2cc(-c3nc(C(C)(C)C)cs3)cs2)c1 | 0.79 (inactive) | 0.58 |

| SMILES | z-score (stronger effect = lower value) | z-score [1] |
| --- | --- | --- |
| Cn1cc(CN2CCC(C(=O)N3CCCC3)CC2)c2cc(Cl)ccc21 | -1.08 (inactive) | -0.88 |
| O=C(Nc1ccc(Br)cc1F)N1CCN(c2cc(-c3ccccc3)ncn2)CC1 | -1.08 (inactive) | -1.03 |
| Cc1ccc(N2CC(c3nc(-c4ccc(N5CCCC5)cc4)no3)CC2=O)cc1C (stereo not drawn) | 0.33 (inactive) | 0.93 |
| O=C(NC1CC1)c1snc(-c2ccccn2)c1NC(=O)C1CC1 | 0.58 (inactive) | 1.01 |
| O=C(c1cc2cc(Cl)ccc2[nH]1)N1CCCN(c2ccc(=O)n(-c3ccccc3)n2)CC1 | -1.08 (inactive) | -1.54 |
| Cn1c(=O)n(C)c2cc(CNCC(O)c3ccccc3)ccc21 (stereo not drawn) | -0.37 (inactive) | -0.32 |
| CCC(Sc1nnc(-c2ccccc2NC(C)=O)c(=O)[nH]1)C(=O)Nc1c(C)cc(C)cc1C (stereo not drawn) | 0.57 (inactive) | -0.51 |
| CC(=O)Nc1ccc(S(=O)(=O)N2CCN(Cc3nc4cccnc4n3-c3ccc(C)cc3)CC2)cc1 | 0.91 (inactive) | -0.17 |
| CCC(C)(C)NC(=O)CN(C)S(=O)(=O)c1cc2c(cc1Cl)NC(=O)CO2 | 0.45 (inactive) | -0.29 |
| COc1ccccc1CNc1ncc2nc(-c3ccccc3)oc2n1 | -0.72 (inactive) | -0.32 |
| CC(=O)N1CCCN(S(C)(=O)=O)CC1 | 0.45 (inactive) | 1.28 |
| O=C(NCCN1CCOCC1)C1CCN(c2cncnc2N2CCCCC2)CC1 | 0.71 (inactive) | 0.79 |
| Cc1ccc(C)c(Cn2cccc(S(=O)(=O)N3CCCC3)c2=O)c1 | 1.03 (inactive) | 0.96 |
| O=S(=O)(c1ccc2c(c1)-c1oncc1CO2)N1CCN(C(c2ccccc2)c2ccccc2)CC1 | 0 (inactive) | -0.77 |
| COC(=O)CSc1nc2cc(-c3ccccc3)sc2c(=O)n1C | 0.31 (inactive) | 0.31 |
| COc1ccc2nc(-n3nc(C)c4c3NC(=O)CC4c3ccc4c(c3)OCO4)sc2c1 (stereo not drawn) | 1.23 (inactive) | 1.32 |
| COC(=O)C1=CN(C)S(=O)(=O)N=C1C | 1.05 (inactive) | 0.71 |
| Cc1ccc2c(Cl)c(C(=O)Nc3onc4c3CCCC4)sc2c1 | 0.44 (inactive) | 0.27 |
| CCOC(=O)CC1=CC(SCC(=O)c2cc(C)ccc2C)=Nc2ccccc2N1 | 0.16 (inactive) | 0.19 |
| CCc1ccc(-c2ccc(=O)[nH]n2)cc1S(=O)(=O)N1CCOCC1 | -0.21 (inactive) | -0.65 |
| COC(=O)Cn1nc2c(-c3nc(-c4ccc(Cl)cc4)no3)cccn2c1=O | -0.55 (inactive) | -1.3 |
| Cc1cccc(C2C3=C(CC(c4ccccc4)CC3=O)Nc3onc(C)c32)c1 (stereo not drawn) | 1.84 (inactive) | 1.45 |
| CCOc1ccc(NC(=O)Nc2ccc(-c3cc4cc(Cl)ccc4[nH]3)cc2)cc1 | -0.97 (inactive) | -1.43 |
| Cc1cc(C)n(CCc2nc(-c3ccc(Cl)cc3)no2)n1 | -0.52 (inactive) | -1.19 |
| COc1ccc2nc(-n3nc(C)c4c3NC(=O)CC4c3cc(Br)ccc3OC)sc2c1 (stereo not drawn) | -0.06 (inactive) | 0.15 |

Source: PubChem BioAssay AID1963822 (ICCB-Longwood Screening Facility, Harvard Medical School, 2024)
